HPGD block: qHTS Assay for Inhibitors of HPGD (15-Hydroxyprostaglandin Dehydrogenase); Potency, µM, usual class: inhibitors; actives 4.3% (n = 150,000); 15-hydroxyprostaglandin dehydrogenase [NAD(+)] (Homo sapiens), P15428; purified HPGD, NADH fluorescence kinetic, PGE2 substrate
Target sequence (P15428 whole entry, looked up): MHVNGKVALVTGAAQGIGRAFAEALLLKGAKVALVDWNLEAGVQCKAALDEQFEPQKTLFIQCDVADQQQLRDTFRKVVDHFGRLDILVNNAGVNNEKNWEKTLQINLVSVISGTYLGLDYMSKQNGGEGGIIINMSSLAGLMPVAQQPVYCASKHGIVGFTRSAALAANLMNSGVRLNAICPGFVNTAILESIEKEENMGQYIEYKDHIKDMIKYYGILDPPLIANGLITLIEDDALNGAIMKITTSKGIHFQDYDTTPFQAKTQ
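20 nM HPGD preincubated 15 min at room temperature with compound in 50 mM Tris-HCl pH 8, 0.01% Tween 20. Started with 1 mM NAD+ and 30 uM prostaglandin E2; NADH fluorescence (360/450 nm) read 5 times over 30-s intervals, last minus first.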
Lamin A splicing: qHTS Assay for Modulators of Lamin A Splicing; HeLa LMNA splicing GFP/RFP minigene ratio, 48 h; Potency, µM (series often up to 46.1 µM), most hits filed as inhibitors; actives 0.01% (n = 200,000); AID 1487, 2009; active means well fitted inhibition curve with a large enough effect in the signal ratio, with a control signal flat, not every such curve was filed as active; inconclusive means small, poorly fitted or top-dose-only effect, or effect the other way, or a change in a side signal; the % refers to the signal ratio
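S3 HeLa cells stably expressing lamin A-EGFP splicing minigene plus DsRed2, 600 cells/well, 48 h compound exposure at 37C. Laser-scanning cytometry; analysed as GFP (500-530 nm)/RFP (575-640 nm) total intensity ratio; 0.5% DMSO vehicle.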
12-hLO inh: qHTS Assay for Inhibitors of 12-hLO (12-human lipoxygenase); AID 1452, 2008; Potency, µM (doses to about 57.1 µM), actives largely listed as inhibitors; Polyunsaturated fatty acid lipoxygenase ALOX12 (Homo sapiens), P18054; actives 0.12% (n = 150,000); purified 12-hLO, xylenol orange hydroperoxide absorbance; active means well fitted inhibition curve with a large enough effect; inconclusive means small, poorly fitted or top-dose-only effect; further: nearly all actives have a fitted effect of over 55% in size
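Purified human 12hLO (150 nM), preincubated 15 min with compound, then 40 uM arachidonic acid for 30 min, room temperature, Hepes pH 7.0 with 0.01% Triton X-100. Hydroperoxide detected by ferrous iron/xylenol orange; 573/405 nm absorbance ratio gives reaction progress.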
ALDH1A1 inh: qHTS Assay for Inhibitors of Aldehyde Dehydrogenase 1 (ALDH1A1) | Aldehyde dehydrogenase 1A1 (Homo sapiens), P00352 | actives 7.3% (n = 220,000) | Purified ALDH1A1, NADH fluorescence, propionaldehyde substrate | AID 1030, 2008 | Potency, µM (series often up to 75.3 µM), most hits filed as inhibitors
Target sequence (P00352 whole entry, looked up): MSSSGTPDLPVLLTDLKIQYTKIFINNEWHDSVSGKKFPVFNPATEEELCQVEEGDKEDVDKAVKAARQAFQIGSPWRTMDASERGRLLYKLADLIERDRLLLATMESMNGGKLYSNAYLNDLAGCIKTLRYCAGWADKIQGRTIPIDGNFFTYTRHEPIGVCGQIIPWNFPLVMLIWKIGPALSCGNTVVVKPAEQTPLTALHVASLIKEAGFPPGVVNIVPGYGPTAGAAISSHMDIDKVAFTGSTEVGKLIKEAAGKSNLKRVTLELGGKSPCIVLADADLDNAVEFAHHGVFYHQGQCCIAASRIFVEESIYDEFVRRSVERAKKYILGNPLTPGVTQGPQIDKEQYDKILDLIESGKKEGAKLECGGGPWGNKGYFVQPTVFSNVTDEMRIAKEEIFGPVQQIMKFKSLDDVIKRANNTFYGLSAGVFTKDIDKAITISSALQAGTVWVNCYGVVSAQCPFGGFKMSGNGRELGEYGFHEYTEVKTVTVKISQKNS
PNC inhibitor: High Content Assay for Compounds that inhibit the Assembly of the Perinucleolar Compartment; activity change (PNC), negative = inhibition, % at 10 µM; actives 3.1% (n = 140,000); PC3M PTB-GFP, PNC prevalence imaging, 16 h; hits give low values;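 active means readout at or below -70, meaning at least 70% loss of cells showing the perinucleolar compartment, a nuclear body marking cancer cells; inconclusive means readout between -30 and a set limit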
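PC3M cells stably expressing PTB-GFP, 750–1000 cells/well, treated 16 h at 37 °C with compound (23 nl of library stock), in duplicate. After paraformaldehyde fixation and Hoechst stain, imaged at 20x; PNC prevalence scored by image analysis.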
Large screens that a line does not name were inactive; ! = a repeat was not active. Sampled rows, rich in hits. Any-hit rate of the full collection: about 10%. Unless noted, the call rests on the fitted dose curve; in most records, active means well fitted inhibition curve with a large enough effect (not every such curve was filed as active); inconclusive means small, poorly fitted or top-dose-only effect, or another doubt; inactive means no such curve, though single readings can be large or run the other way.

Cc1nn(CC(=O)Nc2ccc(C(=O)N3CCCCC3)cc2)c(=O)c2ccccc12	HPGD block 1.1µM, ALDH1A1 inh 13µM
CN(C)c1nc2c(c(=O)[nH]c(=O)n2C)n1Cc1ccccc1Br	HPGD block 17.8µM
CCn1c(SCC(=O)N2CCCc3ccccc32)nnc1-c1cccs1	PNC inhibitor inconclusive
CC(C)N1C(=O)S/C(=C/c2ccc(Sc3nc4ccccc4[nH]3)o2)C1=O	Lamin A splicing inconclusive, ALDH1A1 inh 7.08µM, PNC inhibitor inconclusive
CC(C(=O)NC1CCCc2ccccc21)N1CCN(Cc2ccc3c(c2)OCO3)CC1 (stereo unspecified)	Lamin A splicing inconclusive, ALDH1A1 inh 6.3µM
CCOC(=O)N1CCC(NC(=O)C2CCCN(Cc3nc(-c4cccc(Cl)c4)oc3C)C2)CC1 (stereo unspecified)	Lamin A splicing inconclusive
Cc1cc(C)c(C)c(S(=O)(=O)N2CCN(C)CC2)c1C	none (no result: HPGD block, Lamin A splicing, 12-hLO inh, PNC inhibitor)
Cc1ccc(-c2nn(C)c(=O)c3ccccc23)cc1CNC(=O)c1ccccc1	none (no result: HPGD block, 12-hLO inh, PNC inhibitor)
O=C1[C@@H]2[C@@H]3C[C@@H]([C@H]4ON=C(c5ccc(Cl)cc5)[C@@H]34)[C@@H]2C(=O)N1C1CCCCC1	Lamin A splicing inconclusive, PNC inhibitor inconclusive
COc1ccc(OC)c(-c2noc(N3CCN(c4cc(C)ccc4C)CC3)n2)c1	none (no result: HPGD block, 12-hLO inh, ALDH1A1 inh, PNC inhibitor)
C/C(=N/NC(=O)Cc1cccn1C)c1ccccc1	ALDH1A1 inh 18µM
Cc1ccc(S(=O)(=O)c2cccc(S(=O)(=O)N3CCCC3)c2)cc1S(=O)(=O)N1CCCC1	Lamin A splicing inconclusive, ALDH1A1 inh inconclusive
Cc1cccc(Cn2cnc3c(nnn3Cc3ccc(F)cc3)c2=O)c1	HPGD block 14µM
O=C(Nc1cc(C(F)(F)F)ccc1N1CCOCC1)c1ccco1	none
c1ccc(NCCCNc2ccccc2)cc1	ALDH1A1 inh 20µM
Cc1ccc(/C=C/C(=O)Nc2ccc(S(N)(=O)=O)cc2)o1	Lamin A splicing inconclusive, ALDH1A1 inh 25.1µM (no result: HPGD block, 12-hLO inh, PNC inhibitor)
CCCC(=O)NCC(c1ccc2c(c1)OCO2)N1CCOCC1 (stereo unspecified)	none (no result: HPGD block, 12-hLO inh, ALDH1A1 inh, PNC inhibitor)
CN(Cc1ccccc1)C(=O)C1CCN(S(=O)(=O)c2cc([N+](=O)[O-])ccc2Cl)CC1	ALDH1A1 inh 6.3µM (no result: HPGD block)
Cc1csc(C(=O)O)c1NC(=O)c1cccc([N+](=O)[O-])c1	ALDH1A1 inh 14µM (no result: HPGD block, Lamin A splicing, 12-hLO inh, PNC inhibitor)
COc1cccc(NC(=O)CN2CCN(S(=O)(=O)c3ccc(C(C)C)cc3)CC2)c1	ALDH1A1 inh 22µM
COc1ccc(NC(=O)CCCN2C(=O)C3C4C=CC(C4)C3C2=O)c(OC)c1 (stereo unspecified)	ALDH1A1 inh 13µM, PNC inhibitor inconclusive
CCOC(=O)N1CCN(C(=O)C2CCCN(Cc3nc(-c4ccc(Cl)cc4)oc3C)C2)CC1 (stereo unspecified)	Lamin A splicing inconclusive, ALDH1A1 inh inconclusive, PNC inhibitor -100
CC(O)CNC(=O)c1ccc(-c2nn(C)c(=O)c3ccccc23)cc1 (stereo unspecified)	HPGD block 28µM
COc1ccccc1CNC(=O)CSC1=Nc2ccccc2N=C(c2ccc(F)cc2)C1	none (no result: HPGD block, 12-hLO inh, ALDH1A1 inh, PNC inhibitor)
COc1cccc(C(=O)Nc2cccc(C(=O)OCc3cc(=O)n4c(C)csc4n3)c2)c1	none (no result: HPGD block, 12-hLO inh, ALDH1A1 inh, PNC inhibitor)
CCCCC(=O)Nc1ccc(NC(=O)CC)cc1OC	PNC inhibitor -84
O=C(N/N=C1\CC2CC=CC12)c1ccc(Br)cc1 (stereo unspecified)	none (no result: HPGD block, Lamin A splicing, 12-hLO inh, PNC inhibitor)
CCNc1nc2c(c(=O)n(C)c(=O)n2C)n1Cc1ccc(F)cc1	none (no result: HPGD block, 12-hLO inh, ALDH1A1 inh, PNC inhibitor)
Cc1ccc2cc(CN(CC3CCCO3)C(=S)NCc3ccco3)c(=O)[nH]c2c1C (stereo unspecified)	Lamin A splicing inconclusive, ALDH1A1 inh 22µM, PNC inhibitor inconclusive
CC(=O)N1CCCc2cc(S(=O)(=O)N(C)CC(=O)Nc3cccc(C)c3C)ccc21	none (no result: HPGD block, 12-hLO inh, ALDH1A1 inh, PNC inhibitor)
Oc1ccc2c(c1)OCC1(O)Cc3cc(O)c(O)cc3C21 (stereo unspecified)	HPGD block inconclusive, ALDH1A1 inh 28µM (no result: Lamin A splicing, PNC inhibitor)
COCOc1cc(OC)ccc1C(=O)/C=C\c1ccc2c(c1)OCO2	none (no result: HPGD block, Lamin A splicing, 12-hLO inh, PNC inhibitor)
COc1cccc(NC(=O)c2oc3ccc(S(=O)(=O)N(C)C4CCCCC4)cc3c2C)c1	none (no result: HPGD block, 12-hLO inh, ALDH1A1 inh, PNC inhibitor)
CC1CCC2C(=O)N(c3ccc(S(=O)(=O)c4ccccc4)cc3)C(=O)C2C1 (stereo unspecified)	PNC inhibitor inconclusive
COC(=O)c1ccccc1NC(=O)Cn1nc(C)c2nn(-c3ccc(Cl)cc3)c(C)c2c1=O	none (no result: HPGD block, 12-hLO inh, ALDH1A1 inh, PNC inhibitor)
CS(=O)(=O)N(CC(N)=O)Cc1ccc(Cl)cc1	none
Cn1c(=O)c2c(ncn2CCCc2ccccc2)n(C)c1=O	PNC inhibitor -89
O=C1Nc2ccc(I)cc2/C1=C/c1cc(Br)c(O)c(Br)c1	HPGD block 3.5µM, Lamin A splicing inconclusive (no result: PNC inhibitor)
Cc1ccc(C(=O)CCNc2ccc(F)c(Cl)c2)o1	ALDH1A1 inh 14µM
CCCCC#Cc1nc(N)c2ncn([C@@H]3O[C@@H](C(=O)NCC)[C@H](O)[C@@H]3O)c2n1	none (no result: HPGD block, Lamin A splicing, ALDH1A1 inh, PNC inhibitor)
COCCn1c(=O)c(CCc2ccccc2)nc2cnc(Oc3cccc(Cl)c3)nc21	ALDH1A1 inh 14µM (no result: Lamin A splicing, PNC inhibitor)
CC1=NOC(=O)/C1=C\c1ccc(-c2ccc(Cl)c(C(=O)O)c2)o1	ALDH1A1 inh 0.89µM (no result: HPGD block, Lamin A splicing, 12-hLO inh, PNC inhibitor)
CCCCOc1ccc2c(c1)C(=O)c1cc(O)ccc1-2	ALDH1A1 inh 40µM (no result: HPGD block, Lamin A splicing, 12-hLO inh, PNC inhibitor)
COc1ccc(NC(=O)Cc2ccc(Cl)cc2Cl)cn1	none (no result: HPGD block, 12-hLO inh, PNC inhibitor)
O=C(COc1ccc(Cl)cc1)NCc1nnc(SCC(=O)NC2CCCC2)o1	none

High-throughput results: PubChem, National Center for Advancing Translational Sciences (NCATS)
